Experimental data reported in PubChem BioAssay AID652015 (National Center for Advancing Translational Sciences (NCATS), 2013).
Results filed as inconclusive are left out. A call without a number means that no potency is given here. The source made the active and inactive calls. The call rests on the fitted dose curve; in most records, active means well fitted inhibition curve with a large enough effect; inconclusive means small, poorly fitted or top-dose-only effect; inactive means no such curve, though single readings can be large or run the other way.

The compounds below were run against Coelenterazine h 2-monooxygenase (Renilla reniformis) (UniProt P27652) (assay: qHTS Assay for Inhibitors of Sea Pansy Luciferase from the GSK Published Protein Kinase Inhibitor Set). Settings: purified Renilla luciferase, luminescence; series mostly up to 57.5 µM.
Summary of the method: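 Purified R. reniformis luciferase (1 nM final) with 5 uM coelenterazine h in 50 mM Tris acetate pH 7.5, 100 uM NaCl, 0.01% Tween-20, 0.05% BSA. A titration, about 60 uM to 300 pM; luminescence read after about 2 min.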

Sequence of Coelenterazine h 2-monooxygenase (Renilla reniformis) (P27652 whole entry, looked up): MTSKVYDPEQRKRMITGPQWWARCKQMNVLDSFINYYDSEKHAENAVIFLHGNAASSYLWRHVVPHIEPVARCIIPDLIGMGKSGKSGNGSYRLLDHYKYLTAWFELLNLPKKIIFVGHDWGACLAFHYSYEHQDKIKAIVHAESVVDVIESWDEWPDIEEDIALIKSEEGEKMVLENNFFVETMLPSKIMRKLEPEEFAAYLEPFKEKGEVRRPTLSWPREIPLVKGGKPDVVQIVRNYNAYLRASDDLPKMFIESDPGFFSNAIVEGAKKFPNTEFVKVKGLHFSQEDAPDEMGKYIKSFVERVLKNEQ

| SMILES | Potency |
| --- | --- |
| CC1(C)CC(n2cnc(-c3ccc(F)cc3)c2-c2ccnc(N)n2)CC(C)(C)N1 | inactive |
| COc1cc(Nc2nccc(-c3cnn4ncccc34)n2)cc(OC)c1 | inactive |
| O=C(Nc1n[nH]c2cc(-c3ccc(F)cc3)ccc12)C1CC1 | inactive |
| COc1cc(Nc2ncc(-c3ccccc3)o2)cc(OC)c1OC | inactive |
| CCc1ccc(Oc2nccc(-c3c(-c4ccc(F)cc4)ncn3C3CCNCC3)n2)cc1 | inactive |
| Fc1ccc(-c2nn3ncccc3c2-c2ccnc(Nc3ccc4c(c3)OCCO4)n2)cc1 | inactive |
| Fc1ccc(-c2cc(-c3cn[nH]c3-c3ccccn3)ccn2)cc1 | inactive |
| CS(=O)(=O)CCNCc1coc(-c2ccc3ncnc(Nc4ccc(OCc5ccccc5)cc4)c3c2)c1 | inactive |
| Nc1nonc1-c1nc2cnccc2n1C1CC1 | inactive |
| COc1ccc(-c2nn3ncccc3c2-c2ccnc(Nc3ccc(Cl)c(C(F)(F)F)c3)n2)cc1 | inactive |
| NC(=O)c1ccc2c(-c3ccnc(NCCCO)n3)c(-c3ccc(F)cc3)nn2c1 | inactive |
| FC(F)(F)c1cccc(Nc2nccc(-c3cnn4nc(-c5ccccc5)ccc34)n2)c1 | inactive |
| CC1=C(C(=O)Nc2ccc3[nH]ncc3c2)C(c2ccc(Cl)c(Cl)c2)CC(=O)N1 (centres undefined) | inactive |
| Fc1cccc(COc2ccc(Nc3ncnc4sc(-c5cccs5)cc34)cc2Cl)c1 | inactive |
| CCN1CCC(CC(=O)Nc2n[nH]c3nnc(-c4cccc(F)c4F)cc23)CC1 | inactive |
| CNC(=O)c1ncccc1Nc1nc(Nc2cc3c(cc2OC)CCCN3C(=O)CN(C)C)nc2[nH]ccc12 | inactive |
| Nc1nccc(-c2c(-c3ccc(F)cc3)nn3cc(C(F)(F)F)ccc23)n1 | inactive |
| CS(=O)(=O)CCNCc1cc(-c2cc3c(Nc4ccc(OCc5cccc(F)c5)c(Cl)c4)ncnc3s2)cs1 | inactive |
| Nc1nc(-c2ccc(F)cc2)c(-c2ccc3ncccc3n2)s1 | inactive |
| CCNC(=O)OC1CNC(C#Cc2cc3ncnc(Nc4ccc(OCc5cccc(F)c5)c(Cl)c4)c3s2)C1 (centres undefined) | inactive |

| SMILES | Potency |
| --- | --- |
| COc1ccc2cc(-c3c(-c4ccncc4)nc(-c4ccc(S(C)(=O)=O)cc4C)n3C)ccc2c1 | inactive |
| Cc1ccc2c(-c3ccnc(Nc4ccc5c(c4)OCCO5)n3)c(-c3ccc(C(F)(F)F)cc3)nn2n1 | inactive |
| CN1CCC(C(=O)Nc2n[nH]c3nc(-c4ccc(O)cc4)c(Br)cc23)CC1 | inactive |
| Cc1ccc(C(=O)NC2CCC2)cc1-c1ccc(C(=O)NCC2CC2)cc1 | inactive |
| CCOc1nccc2c1nc(-c1nonc1N)n2CC | inactive |
| CCn1c(-c2nonc2N)nc2ccncc21 | inactive |
| COc1cccc(C=NNc2ncnc3c2cnn3-c2cccc(OC)c2)c1 | inactive |
| Fc1ccc(-c2ncn(C3CCNCC3)c2-c2ccnc(Oc3cccc(F)c3)n2)cc1 | inactive |
| COc1cccc(-n2ncc3c(NN=Cc4ccc(C(=O)NCCN(C)C)cc4)ncnc32)c1 | inactive |
| CS(=O)(=O)Nc1ccc(-c2cc(-c3ccccc3)cc(C(N)=O)c2N)cc1 | inactive |
| O=C1N=c2ccc(N=Cc3c(O)[nH]c4ccccc34)cc2=N1 | inactive |
| Fc1ccc(-c2ncn(C3CCNCC3)c2-c2ccnc(Oc3ccc(Cl)cc3)n2)cc1 | inactive |
| CCn1c(-c2nonc2N)nc2c(N3CCCC3)nccc21 | inactive |
| Cc1nc(-c2ccccc2)n2nc(NCCCN3CCOCC3)ncc12 | inactive |
| COC(=O)Nc1nc2ccc(Oc3ccc(NC(=O)Nc4ccccc4)cc3)cc2[nH]1 | inactive |
| Cc1nn(C)c2cc(N(C)c3ccnc(Nc4cccc(S(N)(=O)=O)c4)n3)ccc12 | inactive |
| COc1ccc(-c2nn3ncccc3c2-c2ccnc(Nc3cccc(C(F)(F)F)c3)n2)cc1 | inactive |
| Cc1nnc(-c2ccc(C)c(-c3ccc(C(=O)NCc4ccc(Cl)cc4)cc3)c2)o1 | inactive |
| COc1cc2ncn(-c3cc(OCc4ccccc4Cl)c(C(N)=O)s3)c2cc1OC | inactive |
